High-throughput results deposited in PubChem by National Center for Advancing Translational Sciences (NCATS).
PNC inhibitor: inhibitors of perinucleolar compartment assembly | PC3M PTB-GFP, PNC prevalence imaging, 16 h; stronger effect = lower value | activity change (PNC), negative = inhibition, % at 10 µM | 140,000 tested, 3.1% active;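 active means readout at or below -70, meaning at least 70% loss of cells showing the perinucleolar compartment, a nuclear body marking cancer cells; inconclusive means readout between -30 and a set limit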;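 further: plate controls were DMSO wells for no effect and camptothecin positive control wells for full effect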
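Compounds are pinned in duplicate onto adhered PC3M cells stably expressing GFP-tagged PTB and incubated 16 h at 37 C. Cells are then fixed, nuclei stained with Hoechst, and PNC-positive cells counted.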
ALOX12 inhib: 12-hLO (ALOX12) enzyme inhibition. purified 12-hLO, xylenol orange hydroperoxide absorbance. AID 1452. P18054. 150,000 tested, 0.12% active. Potency, µM (doses to about 57.1 µM), inactives show at the top dose activity change, negative = inhibition, most hits filed as inhibitors; active means well fitted inhibition curve with a large enough effect; inconclusive means small, poorly fitted or top-dose-only effect; further: potency means the concentration at half of the fitted maximal effect; nearly all actives have a fitted effect of over 55% in size
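Purified human 12hLO (150 nM final) was preincubated with compounds for 15 min at room temperature in 25 mM Hepes pH 7.0, 0.01% Triton X-100, then reacted with 40 uM arachidonic acid for 30 min. Hydroperoxide was detected with ferrous iron/xylenol orange.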
ALDH1A1 block: ALDH1A1 (human) enzyme inhibition; Potency, µM (top dose mostly 75.3 µM), inactives show at the highest dose activity, negative = inhibition, hits mostly inhibitors; 220,000 tested, 7.3% active; P00352; AID 1030; Purified ALDH1A1, NADH fluorescence, propionaldehyde substrate;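 further: potency means the concentration at half of the fitted maximal effect; plate controls were no enzyme wells and a reference inhibitor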
Lamin A splicing: modulators of lamin A splicing; HeLa LMNA splicing GFP/RFP minigene ratio, 48 h; Potency, µM (series often up to 46.1 µM), for inactives: top-dose ratio change, negative = inhibition, hits mostly inhibitors; 200,000 tested, 0.01% active; AID 1487; active means well fitted inhibition curve with a large enough effect in the signal ratio, with a control signal flat, not every such curve was filed as active; inconclusive means small, poorly fitted or top-dose-only effect, or effect the other way, or a change in a side signal; the % refers to the signal ratio; further: potency means the concentration at half of the fitted maximal effect
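Read-out is the ratio of GFP to DsRed2 object intensity, acquired by 488 nm laser-scanning cytometry on HeLa lamin A-EGFP minigene reporter cells. Compound incubation 48 hrs at 37 °C in Opti-MEM with 2% FBS; DMSO 0.5% final.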
HPGD block: inhibitors of human 15-hydroxyprostaglandin dehydrogenase (HPGD). purified HPGD, NADH fluorescence kinetic, PGE2 substrate. Potency, µM, without a hit: top-dose activity change, negative = inhibition, most hits filed as inhibitors. 150,000 tested, 4.3% active. AID 894; further: potency means the concentration at half of the fitted maximal effect
Target sequence (P15428 whole entry, looked up): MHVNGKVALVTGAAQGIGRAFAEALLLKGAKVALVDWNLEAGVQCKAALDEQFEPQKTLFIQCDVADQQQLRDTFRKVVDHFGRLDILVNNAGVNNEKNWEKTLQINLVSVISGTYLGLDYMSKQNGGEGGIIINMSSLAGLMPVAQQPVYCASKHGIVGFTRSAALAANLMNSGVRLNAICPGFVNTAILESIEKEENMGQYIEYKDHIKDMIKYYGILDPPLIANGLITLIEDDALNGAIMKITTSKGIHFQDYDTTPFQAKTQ
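20 nM HPGD preincubated 15 min at room temperature with compound in 50 mM Tris-HCl pH 8, 0.01% Tween 20. Started with 1 mM NAD+ and 30 uM prostaglandin E2; NADH fluorescence (360/450 nm) read 5 times over 30-s intervals, last minus first.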
* hit, by the source's call; [ ] = dose if it differs, or a comment. This is a sample that favours compounds with a hit; in the whole collection about 10% have one here. Unless noted, the call rests on the fitted dose curve; in most records, active means well fitted inhibition curve with a large enough effect (not every such curve was filed as active); inconclusive means small, poorly fitted or top-dose-only effect, or another doubt; inactive means no such curve, though single readings can be large or run the other way. Unless noted, on the % scale 0 is the no-effect control and ±100 the full control effect.

`COC(=O)C(N)CS` (configuration not stated) gave ALOX12 inhib -9%, ALDH1A1 block inconclusive and HPGD block 25µM*.
`O=C(CSc1nnnn1C1CCCCC1)Nc1ccccc1F` gave ALDH1A1 block 4µM*.
`Fc1ccc(N2CCN(C(c3cccs3)c3nnnn3CCc3ccccc3)CC2)cc1` (configuration not stated) gave PNC inhibitor 33, ALOX12 inhib -3%, ALDH1A1 block 1µM*, Lamin A splicing inconclusive and HPGD block -2%.
Screening COc1ccc2nc(NC(=O)C3CCCO3)sc2c1 (configuration not stated) returned ALDH1A1 block -9% and Lamin A splicing 13%[46 µM].
`O=C(c1ccco1)N1CCN(Cc2nnnn2CC2CCCO2)CC1` (configuration not stated) gave ALDH1A1 block 20µM*.
For CC(C)CC(=O)NC(=S)NNC(=O)c1ccc([N+](=O)[O-])cc1 the results were PNC inhibitor -3, ALOX12 inhib -4%, ALDH1A1 block -4%, Lamin A splicing inconclusive and HPGD block 32µM*.
`CCOC(=O)N1CCN(C(=O)COc2ccc(Cl)cc2)CC1` gave PNC inhibitor inconclusive, ALOX12 inhib 6%, ALDH1A1 block 3%, Lamin A splicing -3% and HPGD block 6%.
For COC(=O)[C@@H]1C[C@@H]2CC[C@@H](O)C[C@@H]2N1Cc1ccc(N2CCN(C)CC2)cc1 the results were ALOX12 inhib -2%, ALDH1A1 block inconclusive and HPGD block -3%.
`O=[N+]([O-])c1ccc(O)c(/C=N/n2cnc3ccccc32)c1` gave PNC inhibitor -18, ALOX12 inhib -4%, ALDH1A1 block inconclusive, Lamin A splicing -1% and HPGD block 14µM*.
`CCS(=O)(=O)N1CCCC(C(=O)NCCOC)C1` (configuration not stated) gave Lamin A splicing 1%[46 µM].
`COCCNC(=S)Nc1ccccc1Cc1ccccc1` gave ALDH1A1 block 0%.
`Cc1cccc(OCc2nc(CC(=O)Nc3ccc(C)c(C)c3)cs2)c1` gave Lamin A splicing -2%[46 µM].
`COc1ccc(NC(=O)C2CC(=O)n3cnnc3S2)cc1` (configuration not stated) gave PNC inhibitor inconclusive, ALOX12 inhib -4%, ALDH1A1 block 0.71µM*, Lamin A splicing -2% and HPGD block 18µM*.
Screening CCOC(=O)N1CCN(c2cc(NCCC(=O)O)c3c4c(onc24)-c2ccccc2C3=O)CC1 returned PNC inhibitor 18, ALOX12 inhib -13%, ALDH1A1 block 14µM*, Lamin A splicing 1% and HPGD block -26%.
Screening CCOC(=O)c1c(S(=O)(=O)N2CCC(C(=O)N3CCN(c4cccc(C)c4C)CC3)CC2)c(C)n(C)c1C returned Lamin A splicing 2%[46 µM].
Screening COc1ccc(CN(C)c2ncnc(N)n2)cc1 returned PNC inhibitor 2, ALOX12 inhib 0%, ALDH1A1 block 18%, Lamin A splicing -1% and HPGD block -5%.
For CN1/C(=C/C(=O)C2CCC2)Sc2ccccc21 the results were PNC inhibitor inconclusive, ALOX12 inhib -11%, ALDH1A1 block 3.5µM*, Lamin A splicing 4% and HPGD block -29%.
`CC(=O)c1cccc(NC(=O)Nc2ccc(C(=O)N3CCOCC3)cc2)c1` gave PNC inhibitor -2, ALOX12 inhib -3%, ALDH1A1 block inconclusive, Lamin A splicing -8% and HPGD block 13µM*.
For CCCCCCCCCCCCCCCC(=O)C1=C(O)C(CO)OC1=O (configuration not stated) the results were ALDH1A1 block -5%.
Screening Cc1ccc(C(=O)NNC(=O)CSc2nnc(-c3ccncc3)n2-c2ccc(C)cc2)cc1 returned PNC inhibitor 15, ALOX12 inhib 1%, ALDH1A1 block -4%, Lamin A splicing -6% and HPGD block -13%.
Screening O=C(Nc1ccc(-c2cn3cccnc3n2)cc1)c1ccccc1F returned Lamin A splicing 13%[46 µM].
Screening O=[N+]([O-])c1cc(-c2nnc(Nc3ccc(O)cc3)c3ccccc23)ccc1N1CCOCC1 returned PNC inhibitor -23, ALOX12 inhib -3%, ALDH1A1 block inconclusive, Lamin A splicing inconclusive and HPGD block -9%.
`Cc1cc(C(=O)N2CCCC(C(=O)c3cc(F)ccc3F)C2)c(C)o1` (configuration not stated) gave ALDH1A1 block 14µM*.
For O=C(COC(=O)CNC(=O)c1ccccc1)Nc1nc(-c2ccccc2)cs1 the results were PNC inhibitor 28, ALOX12 inhib -1%, ALDH1A1 block -11%, Lamin A splicing -2% and HPGD block -2%.
`C=CCNC(=O)/C(C#N)=C/c1ccc(OS(=O)(=O)c2ccc(C)cc2)c(OC)c1` gave PNC inhibitor -20, ALOX12 inhib -3%, ALDH1A1 block 25µM*, Lamin A splicing -15% and HPGD block 28µM*.
`O=c1c(-c2ccccc2)nc2cnc(N3CCNCC3)nc2n1C1CC1` gave ALOX12 inhib -1%, ALDH1A1 block inconclusive and HPGD block inconclusive.
For Cc1oc(-c2cccs2)nc1CS(=O)CC(=O)NCCc1ccccc1 (configuration not stated) the results were PNC inhibitor -28, ALOX12 inhib -6%, ALDH1A1 block inconclusive, Lamin A splicing -1% and HPGD block 32µM*.
For O=C(c1ccc(COc2ccccc2Cl)o1)N1CCN(c2ccccc2)CC1 the results were PNC inhibitor inconclusive, ALOX12 inhib -4%, ALDH1A1 block inconclusive, Lamin A splicing -19% and HPGD block -17%.
For O=C(CN1CCN(Cc2ccc(F)cc2)C1=O)NCc1ccc(F)cc1 the results were Lamin A splicing 23%[46 µM].
`CC(C)(C)C(=O)CSc1nc2ncc(Br)cc2[nH]1` gave PNC inhibitor -98*, ALOX12 inhib -2%, ALDH1A1 block inconclusive and Lamin A splicing -9%.
For COc1ccc(S(=O)(=O)N2CCCCC2)cc1NS(=O)(=O)c1cc(Cl)ccc1Cl the results were PNC inhibitor inconclusive, ALOX12 inhib -2%, ALDH1A1 block 2.2µM*, Lamin A splicing inconclusive and HPGD block 3%.
Screening COc1ccc(Oc2ccc(N/C=C3/CCCC3=O)cc2)cc1 returned PNC inhibitor 55, ALOX12 inhib 0%, ALDH1A1 block inconclusive, Lamin A splicing inconclusive and HPGD block -18%.
Screening O=C(NCCc1c[nH]c2ccc(Cl)cc12)c1cccnc1 returned PNC inhibitor inconclusive, ALOX12 inhib -3%, ALDH1A1 block 11%, Lamin A splicing -18% and HPGD block 16µM*.
CC(C)OC(=O)c1c(-c2ccc(C(C)C)cc2)csc1NC(=O)C1CCCO1 (configuration not stated) was read as PNC inhibitor inconclusive, ALOX12 inhib 0%, ALDH1A1 block 10%, Lamin A splicing inconclusive and HPGD block -12%.
